Hits are enriched below; roughly 7.9% of the tested compounds scored in any of these assays.
HT1080 IDH1KD tx – kills HT-1080 cells with IDH1 knockdown; actives 2% (n = 360,000); AID 686971; Potency, µM (series often up to 46.1 µM), actives largely listed as cytotoxic; HT-1080 IDH1 knockdown viability, ATP luminescence, 48 h
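Knockdown cells (IDH1KD HT-1080) received compounds 2 h after plating at 750 cells/well and were kept 48 h at 37 °C in 5% FBS RPMI. A CellTiter-Glo luminescence read gave % activity for curve fitting.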
HT1080-NT tox – kills 2HG-producing HT-1080-NT fibrosarcoma cells; HT-1080-NT fibrosarcoma viability, CellTiter-Glo ATP luminescence, 48 h; Potency, µM (doses to about 46.1 µM), most hits filed as cytotoxic; actives 1.6% (n = 360,000);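 note: NT is the 2HG producing partner of a matched IDH1 knockdown line; nearly all actives have a fitted effect of over 55% in size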
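Fibrosarcoma NT cells, 750 per well in 5% FBS RPMI, were exposed to compound for 48 hours. Viability: CellTiter-Glo luminescence.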
KB-V1 MDR tox – kills drug-selected multidrug resistant KB-V1 cells; KB-V1 MDR cells viability, CellTiter-Glo, 72 h; Potency, µM (doses to about 46.1 µM), most hits filed as cytotoxic; actives 3.4% (n = 400,000); AID 1347076; note: nearly all actives have a fitted effect of over 60% in size
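Readout: CellTiter-Glo luminescence, 10 min after addition. Cells: KB-V1 MDR subline, 72 h at 37 degrees C with compound. Analysis: corrected, normalized data fitted to concentration-effect curves.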
MCF10A rerep – DNA re-replication induction in MCF 10a cells; actives 2.9% (n = 350,000); Potency, µM (top dose mostly 46.1 µM), actives largely listed as activators; MCF 10A DNA re-replication, Hoechst nuclear intensity, 48 h; note: nearly all actives have a fitted effect of over 50% in size
KB-3-1 cytotox – KB-3-1 parental cell cytotoxicity; KB-3-1 viability, CellTiter-Glo ATP luminescence, 72 h; actives 1.4% (n = 400,000); Potency, µM (doses to about 46.1 µM), most hits filed as cytotoxic; note: nearly all actives have a fitted effect of over 60% in size
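Viability of parental KB-3-1 cells, measured by CellTiter-Glo luminescence, followed a 72 h incubation at 37 °C with pinned compounds in phenol-red-free DMEM containing 10% FBS.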
SW480 rerep – DNA re-replication induction in SW480 cells. SW480 DNA re-replication, Hoechst DNA content imaging, 48 h. Potency, µM (titrated, usually from 46.1 µM), actives largely listed as activators. actives 1.8% (n = 340,000). AID 624297; note: nearly all actives have a fitted effect of over 55% in size
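Treated cells incubate 48 hr (37 C, 5% CO2), are stained 40 min with Hoechst, and nuclear fluorescence is enumerated; a rise in nuclei with high DNA signal marks re-replication.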
Large screens that a line does not name were inactive; ! = not confirmed by another sample. Calls come from the whole dose curve; as a rule, active = well fitted curve in the direction sought with a large enough effect; inconclusive = small, poorly fitted or top-dose-only effect, or another doubt; inactive = no such curve, though single readings can be large; an effect the other way counts as inactive or inconclusive.

CCOC(=O)/C(C#N)=N/Nc1ccc(S(=O)(=O)N2CCc3ccccc32)cc1	HT1080-NT tox inconclusive, MCF10A rerep inconclusive, KB-3-1 cytotox inconclusive
CCOC(=O)c1cc(CC)sc1NC(=O)c1ccc(N2CCOCC2)c([N+](=O)[O-])c1	none
Cc1cc(NCCCCCCCNc2cc(C)nc3cc([N+](=O)[O-])ccc23)c2ccc([N+](=O)[O-])cc2n1	HT1080 IDH1KD tx inconclusive, HT1080-NT tox inconclusive, KB-V1 MDR tox 21µM, MCF10A rerep 3.7µM, KB-3-1 cytotox inconclusive, SW480 rerep inconclusive
CN(C)S(=O)(=O)c1ccc(N2CCCC2)c(C(=O)Nc2ccc(F)cc2F)c1	none
Cc1cccc(OCC(=O)Nc2ccc(N3CCN(C(=O)c4ccco4)CC3)cc2)c1C	none
Cc1sc2nc(CN3CCCC3)nc(N3CCN(S(=O)(=O)c4ccccc4)CC3)c2c1C	none
Cc1ccsc1/C=C/C1=Cc2c(sc(NC(=O)CSc3n[nH]c(N)n3)c2C#N)C(C)(C)C1	HT1080 IDH1KD tx 13µM, HT1080-NT tox 22µM, MCF10A rerep inconclusive, SW480 rerep 15µM
COc1ccc(OC)c(NC(=O)Nc2ccc3[nH]ccc3c2)c1	none
CC(C)NC(=S)N1CCN(S(=O)(=O)c2cccc(C(F)(F)F)c2)CC1	none
O=C(Nc1nnc(Cc2ccccc2)s1)c1ccccc1	MCF10A rerep inconclusive
CC(C(=O)Nc1ccccc1-c1ccccc1)N(C)Cc1nc2ccccc2c(=O)[nH]1 (stereo unspecified)	HT1080 IDH1KD tx 23µM, HT1080-NT tox 23µM, KB-V1 MDR tox 12µM, MCF10A rerep inconclusive, KB-3-1 cytotox inconclusive, SW480 rerep inconclusive
CCOc1ccc(S(=O)(=O)N2CC(=O)Nc3ccccc32)cc1	HT1080 IDH1KD tx 11.6µM, HT1080-NT tox inconclusive, KB-V1 MDR tox inconclusive, MCF10A rerep inconclusive, KB-3-1 cytotox inconclusive, SW480 rerep 14.6µM
COc1ccc(CSCC(=O)NCCC(C)C)cc1	none
Cc1sc(NC(=O)c2cc(-c3ccc(Cl)cc3)nc3ccccc23)c(C(N)=O)c1C	MCF10A rerep 18µM, SW480 rerep inconclusive
CCN1C(=O)[C@H]2[C@@H](c3ccc(C)cc3)N3C(=O)N(c4ccc(OC)cc4)C(=O)[C@@]3(CC)[C@H]2C1=O	none
COc1ccc2nc3c(cc2c1)c(NC(=O)C1CCCO1)nn3CC(C)C (stereo unspecified)	SW480 rerep inconclusive
COc1ccc2nc(NCCO)[nH]c2c1	none
Nc1ccc(-c2nc3c(ccc4ccccc43)[nH]2)cc1	MCF10A rerep 23µM
CN(C)CCOC(=O)[C@@H](c1ccccc1)C1(O)CCCC1	none (no result: HT1080 IDH1KD tx, HT1080-NT tox, KB-V1 MDR tox, KB-3-1 cytotox)
CN(C)c1ccc(/C=N/NC(=O)c2cc(-c3ccc4c(c3)OCO4)n[nH]2)cc1	HT1080 IDH1KD tx inconclusive, HT1080-NT tox 5.8µM, KB-V1 MDR tox inconclusive, MCF10A rerep 5.8µM, KB-3-1 cytotox inconclusive, SW480 rerep inconclusive
CN(C)S(=O)(=O)c1ccc(C(=O)Nc2nnc(Cc3ccccc3)s2)cc1	HT1080 IDH1KD tx 23µM, HT1080-NT tox inconclusive, KB-V1 MDR tox inconclusive, MCF10A rerep inconclusive, SW480 rerep inconclusive
COc1ccc(C(C#N)=Cc2ccccc2OC)cc1	HT1080 IDH1KD tx inconclusive, HT1080-NT tox inconclusive, KB-V1 MDR tox 8.2µM, KB-3-1 cytotox 16µM (no result: MCF10A rerep, SW480 rerep)
O=C(NCCCn1ccnc1)c1cn(-c2ccccc2)nc1-c1ccccc1	HT1080 IDH1KD tx inconclusive
CN(C=O)c1cc([N+](=O)[O-])ccc1OCc1ccccc1	KB-V1 MDR tox 18µM, MCF10A rerep inconclusive
COC(=O)c1ccccc1NC1=C/C(=N\S(=O)(=O)c2cccs2)c2ccccc2C1=O	HT1080 IDH1KD tx 6.3µM, HT1080-NT tox 21µM, KB-V1 MDR tox 18µM!, MCF10A rerep 18µM, KB-3-1 cytotox inconclusive, SW480 rerep 4.6µM
C=C1CCC2C(C)(C)[C@H](O)CC[C@@]2(C)[C@@H]1COc1cc(=O)oc2ccccc12 (stereo partly specified)	HT1080 IDH1KD tx inconclusive, HT1080-NT tox inconclusive, MCF10A rerep inconclusive
Cc1cc(C)n(-c2cc(C(C)(C)C)nc3c(-c4ccc(Cl)cc4)cnn23)n1	HT1080 IDH1KD tx inconclusive, HT1080-NT tox inconclusive, MCF10A rerep 23.1µM, SW480 rerep inconclusive
COc1cccc(Nc2nc(-c3cccs3)nc3ccccc23)c1	HT1080 IDH1KD tx inconclusive, HT1080-NT tox 16µM, KB-V1 MDR tox inconclusive, MCF10A rerep inconclusive, SW480 rerep inconclusive
C[C@H]1CN([C@@H](C)CO)C(=O)Cc2cc(NC(=O)Cc3cn(C)c4ccccc34)ccc2O[C@@H]1CN(C)S(=O)(=O)c1cn(C)cn1	SW480 rerep 3.7µM
CSc1ccccc1OCc1cc(C(=O)N2CCN(C3CCCC3)C(=O)C2)no1	KB-V1 MDR tox 14.6µM
